From PubChem BioAssay (NCI)
Compounds without any hit were thinned out: in the full panel of roughly 79,000, 15% have a hit. Unmarked numbers belong to inactive results. Rule as the data show it: active = growth inhibition above about 70%; inactive = the rest.

Experiment: NCI Yeast Anticancer Drug Screen. Data for the rad50 strain (AID 155);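 also: 0% = growth of vehicle-only cultures of the same strain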
Settings: S. cerevisiae rad50 strain growth inhibition; at 50.0 µM; stronger effect = higher value
Procedure, shortened: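 Relative growth inhibition (compound vs vehicle) was measured in yeast with a defined repair-gene alteration.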
`Cc1ccc(-n2c(=S)[nH]c3ccccc3c2=O)cc1` gave a growth inhibition of -8.7%. Work on `Cc1ccc(-c2cc(Cl)c3cc(S(=O)(=O)F)ccc3n2)cc1` yielded a growth inhibition of -4%. In the case of `CCCCOP(=O)(O)OCCCC.[V]`, the growth inhibition is reported as -0.55%. Work on `COc1ccc(CC[N+](C)(C)C)cc1` yielded a growth inhibition of -3.85%. `O=C(Nc1ncn[nH]1)C(Cl)(Cl)Cl` showed a growth inhibition of -4.1%. For `CC1NCCc2cc(O)c(O)cc21` (stereo not given), the growth inhibition was 4.35%. With `O=C(CBr)OCCCS(=O)(=O)O` the growth inhibition was -24.9%. Compound `C[N+]1([O-])C2CCC1CC(OC(=O)C(O)c1ccccc1)C2` (stereo not given) has a growth inhibition of 1.45%. With `COc1ccc(C(=O)OC2CC3CCC(C2)N3)cc1OC` (stereo not given) the growth inhibition was 7.25%. For `CCN(CC)C(=O)CCNC(C)Cc1c[nH]c2ccccc12` (stereo not given), the growth inhibition was -4.1%. Compound `Cc1cccc(-c2cc(Cl)c3cc(S(=O)(=O)F)ccc3n2)c1` has a growth inhibition of -1.1%. Compound `O=c1c2ccccc2[nH]c(=S)n1-c1cccc(Cl)c1` has a growth inhibition of 44.2%. With `CNCCc1ccc(O)c(O)c1` the growth inhibition was -1.6%. In the case of `CC(Cc1ccccc1)N(C)CC1C(=O)C2CCC1C2` (stereo not given), the growth inhibition is reported as 10.5%. Compound `NC(=NC1CCCCCCCCCCC1)N[N+](=O)[O-]` has a growth inhibition of 36.1%. In the case of `Cc1ccc(-n2c(=S)[nH]c3ccccc3c2=O)cc1F`, the growth inhibition is reported as -23.9%. `CN1C2c3ccccc3C3C4c5ccccc5C(C31)C(C2[N+](=O)[O-])N4C` (stereo not given) showed a growth inhibition of -12.8%. `CN1CCN(c2ccc(Cl)cc2)CC1` showed a growth inhibition of -5.85%. With `Clc1cccc(NC2=NCCS2)c1` the growth inhibition was -7.35%. Compound `Brc1ccc(C[N+]23CCN(CC2)CC3)cc1` has a growth inhibition of -14.2%. `NC(=O)NNc1ccc([N+](=O)[O-])cc1[N+](=O)[O-]` gave a growth inhibition of 12.1%. For `CSC(=S)NNC(=O)c1cccc(S(=O)(=O)F)c1`, the growth inhibition was -2.95%. In the case of `c1ccc2c(c1)O[As](O[As]1Oc3ccccc3O1)O2`, the growth inhibition is reported as -4.2%. `CC1C2C=CC1C(c1c3ccc(=O)cc-3oc3cc(O)ccc13)C2C(=O)O` (stereo not given) gave a growth inhibition of -4.85%. In the case of `O=C(CBr)OCS(=O)(=O)O`, the growth inhibition is reported as -15.2%. In the case of `COc1ccc(S(=O)(=O)F)cc1NC(=O)c1ccc2ccccc2c1O`, the growth inhibition is reported as 6.4%. `COc1ccc(-n2c(=S)[nH]c3ccccc3c2=O)cc1` showed a growth inhibition of -10.5%. In the case of `CCCOP(=O)(CCl)OCCC`, the growth inhibition is reported as -7.8%. `C/C=C1\CN2CCC1CC2C(O)c1ccnc2ccc(O)cc12` (stereo not given) gave a growth inhibition of -3.6%. `COc1cccc(N=C(N)N[N+](=O)[O-])c1` gave a growth inhibition of -13.2%. `O=C(CCN1CC=C(c2ccccc2)CC1)NCc1ccccc1` showed a growth inhibition of 5%. Work on `O=c1c2ccc(Cl)cc2[nH]c(=S)n1-c1ccc(Cl)cc1` yielded a growth inhibition of 10.1%. For `O=C(/C=C/c1ccccc1)NCCc1cnc[nH]1`, the growth inhibition was 0.65%. `CCOC(=O)c1ccc2nc(-c3ccc(S(=O)(=O)F)cc3)cc(Cl)c2c1` showed a growth inhibition of 12%. `O=[N+]([O-])c1ccc(C[N+]23CCN(CC2)CC3)cc1` gave a growth inhibition of 5.9%. For `O=C1C(Cl)=C(Cl)C1(Cl)Cl`, the growth inhibition was -3.5%.

Experiment: NCI Yeast Anticancer Drug Screen. Data for the mec2-1 strain (AID 157)
Settings: S. cerevisiae mec2-1 strain, at 50.0 µM, stronger effect = higher value
Procedure, shortened: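 mec2-1 yeast strain, carrying an alteration in DNA damage repair or cell cycle control, was exposed to compounds; growth inhibition was measured relative to vehicle-treated controls.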
`Cc1ccc(-n2c(=S)[nH]c3ccccc3c2=O)cc1` gave a growth inhibition of -7.95%. `Cc1ccc(-c2cc(Cl)c3cc(S(=O)(=O)F)ccc3n2)cc1` showed a growth inhibition of -16.6%. `CCCCOP(=O)(O)OCCCC.[V]` showed a growth inhibition of -1.55%. `COc1ccc(CC[N+](C)(C)C)cc1` gave a growth inhibition of -2.5%. In the case of `O=C(Nc1ncn[nH]1)C(Cl)(Cl)Cl`, the growth inhibition is reported as -15.9%. `CC1NCCc2cc(O)c(O)cc21` (stereo not given) showed a growth inhibition of 6.3%. For `O=C(CBr)OCCCS(=O)(=O)O`, the growth inhibition was -34.4%. For `C[N+]1([O-])C2CCC1CC(OC(=O)C(O)c1ccccc1)C2` (stereo not given), the growth inhibition was -21.2%. Work on `COc1ccc(C(=O)OC2CC3CCC(C2)N3)cc1OC` (stereo not given) yielded a growth inhibition of -19.8%. Work on `CCN(CC)C(=O)CCNC(C)Cc1c[nH]c2ccccc12` (stereo not given) yielded a growth inhibition of -13.7%. `Cc1cccc(-c2cc(Cl)c3cc(S(=O)(=O)F)ccc3n2)c1` gave a growth inhibition of -25.4%. `O=c1c2ccccc2[nH]c(=S)n1-c1cccc(Cl)c1` showed a growth inhibition of 16.1%. Work on `CNCCc1ccc(O)c(O)c1` yielded a growth inhibition of -13.2%. With `CC(Cc1ccccc1)N(C)CC1C(=O)C2CCC1C2` (stereo not given) the growth inhibition was -12.6%. `NC(=NC1CCCCCCCCCCC1)N[N+](=O)[O-]` showed a growth inhibition of 9.6%. `Cc1ccc(-n2c(=S)[nH]c3ccccc3c2=O)cc1F` gave a growth inhibition of -25.9%. Work on `CN1C2c3ccccc3C3C4c5ccccc5C(C31)C(C2[N+](=O)[O-])N4C` (stereo not given) yielded a growth inhibition of -30.8%. With `C1CCC2[N-]CCCC2C1.C1CCC2[N-]CCCC2C1.[Cl][Pt+2][Cl]` (stereo not given) the growth inhibition was 36%. Work on `CN1CCN(c2ccc(Cl)cc2)CC1` yielded a growth inhibition of -17.6%. Work on `NC(=O)Nc1cc(NC(N)=O)cc(N(CCCl)CCCl)c1` yielded a growth inhibition of -19.7%. `Clc1cccc(NC2=NCCS2)c1` gave a growth inhibition of -32.6%. `Brc1ccc(C[N+]23CCN(CC2)CC3)cc1` showed a growth inhibition of -35.1%. Compound `NC(=O)NNc1ccc([N+](=O)[O-])cc1[N+](=O)[O-]` has a growth inhibition of -5.4%. In the case of `CSC(=S)NNC(=O)c1cccc(S(=O)(=O)F)c1`, the growth inhibition is reported as -8.8%. For `c1ccc2c(c1)O[As](O[As]1Oc3ccccc3O1)O2`, the growth inhibition was 4.75%. For `CC1C2C=CC1C(c1c3ccc(=O)cc-3oc3cc(O)ccc13)C2C(=O)O` (stereo not given), the growth inhibition was 2.15%. Work on `O=C(CBr)OCS(=O)(=O)O` yielded a growth inhibition of -31.6%. `COc1ccc(S(=O)(=O)F)cc1NC(=O)c1ccc2ccccc2c1O` showed a growth inhibition of 7.75%. With `COc1ccc(-n2c(=S)[nH]c3ccccc3c2=O)cc1` the growth inhibition was -9.7%. `CCCOP(=O)(CCl)OCCC` showed a growth inhibition of -5.05%. In the case of `C/C=C1\CN2CCC1CC2C(O)c1ccnc2ccc(O)cc12` (stereo not given), the growth inhibition is reported as -13.7%. In the case of `COc1cccc(N=C(N)N[N+](=O)[O-])c1`, the growth inhibition is reported as -32%. `O=C(CCN1CC=C(c2ccccc2)CC1)NCc1ccccc1` gave a growth inhibition of -6.8%. `O=c1c2ccc(Cl)cc2[nH]c(=S)n1-c1ccc(Cl)cc1` showed a growth inhibition of -9.25%. In the case of `O=C(/C=C/c1ccccc1)NCCc1cnc[nH]1`, the growth inhibition is reported as 1.55%. With `CCOC(=O)c1ccc2nc(-c3ccc(S(=O)(=O)F)cc3)cc(Cl)c2c1` the growth inhibition was -9.95%. Compound `Oc1ccccc1C=NCCN=Cc1ccccc1O.[Zn+2]` has a growth inhibition of -2.2%. `O=[N+]([O-])c1ccc(C[N+]23CCN(CC2)CC3)cc1` showed a growth inhibition of -16.7%. `O=C1C(Cl)=C(Cl)C1(Cl)Cl` gave a growth inhibition of -20.4%.
